Screening data deposited in PubChem BioAssay by several laboratories.
MITF TRPM1 HTS = increases MITF-driven TRPM1 promoter luciferase signal; AID 588334; activation, % at 12.5 µM; 0.75% of 300,000 active; SK-MEL-5 TRPM1-promoter luciferase, 24 h; % of positive control, neutral wells = 0;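 active = mean activation of at least 80% with every replicate also reaching 80%; inconclusive = mean reaches 80% but some replicate falls short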;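 note: 0% = neutral control wells and 100% = parthenolide positive control wells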
A3A deaminase = inhibitors of human APOBEC3A DNA deaminase. inhibition, % at 20 µM. P31941. 0.41% of 330,000 active. recombinant A3A, FAM/TAMRA ssDNA deamination fluorescence;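 active = at least 40% inhibition at 20 µM here, with at most 30% in a related deaminase screen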;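 note: plate controls were A3A with DMSO for no effect and wells lacking A3A enzyme for full effect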
Target sequence (P31941 whole entry, looked up): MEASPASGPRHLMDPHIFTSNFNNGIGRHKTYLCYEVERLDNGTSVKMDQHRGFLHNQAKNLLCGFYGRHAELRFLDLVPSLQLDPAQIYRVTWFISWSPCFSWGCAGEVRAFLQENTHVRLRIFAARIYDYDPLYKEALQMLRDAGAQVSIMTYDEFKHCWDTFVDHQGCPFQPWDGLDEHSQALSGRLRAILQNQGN
PHOSPHO1 block = blocks human PHOSPHO1 phosphatase activity; AID 1565; inhibition, % at 13.3 µM; recombinant PHOSPHO1, absorbance phosphatase assay; 1.1% of 290,000 active; in the data active = inhibition above about 60%
Target sequence (Q8TCT1 whole entry, looked up): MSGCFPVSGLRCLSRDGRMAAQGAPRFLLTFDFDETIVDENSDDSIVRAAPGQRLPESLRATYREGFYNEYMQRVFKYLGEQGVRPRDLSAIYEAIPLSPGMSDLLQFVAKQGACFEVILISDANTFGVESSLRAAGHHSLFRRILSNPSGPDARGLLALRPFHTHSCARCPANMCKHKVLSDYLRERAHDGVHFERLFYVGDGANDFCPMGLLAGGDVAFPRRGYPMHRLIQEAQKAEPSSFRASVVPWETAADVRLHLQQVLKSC
esBAF inh = blocks esBAF chromatin remodeling in mouse ES cells; 2% of 350,000 active; AID 602393; reporter increase, % at 12.5 µM; Bmi1-luciferase knock-in reporter, 24 h; 100% = twice the neutral-well signal; in the data active = activation above about 40%; inconclusive = no clear call, values can overlap the other calls;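 note: 0% = median of the plate's neutral control wells and 100% = double that signal; a rise in the Bmi1 reporter signal indicates esBAF inhibition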
APOBEC3G inh = blocks human APOBEC3G single-stranded DNA deamination; Q9HC16; recombinant A3G, ssDNA deamination FAM/TAMRA fluorescence; inhibition, % at 20 µM; 0.28% of 330,000 active;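 active = inhibition of at least 40% at 20 µM, with no more than 30% in the related APOBEC3A deaminase screen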;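 note: plate controls were DMSO wells with A3G for no effect and wells lacking A3G enzyme for full effect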
Wnt act = Wnt/beta-catenin pathway activation. Wnt/beta-catenin reporter cell assay, activator, plate reader. activation, % at 9.35 µM. 1.2% of 300,000 active; in the data active = activation above about 30%, passing the limit was not always enough; inconclusive = no clear call, values can overlap the other calls;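 note: 0% = neutral control wells and 100% = positive control wells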
* = called active by the depositor. Most compounds without a hit are left out; they make up all but 3.6% or so of the library.

Screening CCOC(=O)c1sc2nc3c(cc2c1N)COC(C)(CC)C3 (stereo unspecified) returned A3A deaminase 0, PHOSPHO1 block 19, esBAF inh 10, APOBEC3G inh -3 and Wnt act 58*.
`O=C(NC1CCCC1)[C@@H]1[C@@H](CO)[C@@H]2Cn3c(cccc3=O)[C@H]1N2Cc1cc(F)ccc1F` gave esBAF inh 0.
`CNCc1nc2ccccc2[nH]1` gave MITF TRPM1 HTS -5, A3A deaminase 0, PHOSPHO1 block 28 and APOBEC3G inh -8.
For CN1CCCCN2[C@H](C1)[C@@H](c1ccc(Br)cc1)[C@@H]2CO the results were esBAF inh -5.
Screening Cc1ccc(-c2cnc3ccccc3n2)cc1C returned MITF TRPM1 HTS -16, A3A deaminase -1, PHOSPHO1 block 14, esBAF inh -33, APOBEC3G inh -3 and Wnt act 40*.
`Cc1cc(C(=O)Nc2ccc3c(c2)C(=O)N(C)[C@H]2CC[C@H](CC(=O)O)O[C@@H]2CO3)no1` gave esBAF inh -3.
Cc1noc(C)c1COC(=O)c1ccc2c(c1)S(=O)(=O)c1ccccc1C2=O was read as MITF TRPM1 HTS 0, A3A deaminase -1, PHOSPHO1 block 82*, esBAF inh 11, APOBEC3G inh -5 and Wnt act -3.
`Cc1ccc(C(=O)CSC2=C(C#N)C(c3ccco3)C3=C(CC(C)(C)CC3=O)N2)cc1` (stereo unspecified) gave A3A deaminase -3, PHOSPHO1 block 76*, esBAF inh 0 and APOBEC3G inh -4.
Cc1noc(C)c1NC(=O)N(C)C[C@@H]1Oc2c(NS(=O)(=O)c3ccc(Cl)cc3)cccc2C(=O)N([C@@H](C)CO)C[C@H]1C was read as esBAF inh 2.
For CCN(CC)c1ccc(/C=N/NC(=O)c2ccoc2C)c(O)c1 the results were MITF TRPM1 HTS -16, A3A deaminase 1, PHOSPHO1 block 32, APOBEC3G inh -5 and Wnt act 47*.
`C=CCNc1nc(-c2ccc3c(c2)OCCO3)cs1` gave MITF TRPM1 HTS 29, A3A deaminase -4, PHOSPHO1 block 15, esBAF inh 1, APOBEC3G inh -11 and Wnt act 42*.
O=C(CSc1nnc2c3ccccc3c3ccccc3c2n1)Nc1ccccc1F was read as MITF TRPM1 HTS -23, A3A deaminase 4, PHOSPHO1 block 94*, esBAF inh -2 and APOBEC3G inh 8.
Cc1cc(C)c(C#N)c(SCc2nnc(-c3ccccc3[N+](=O)[O-])o2)n1 was read as MITF TRPM1 HTS 15, A3A deaminase -2, PHOSPHO1 block 28, esBAF inh 23, APOBEC3G inh -7 and Wnt act 75*.
COC(=O)CCN(C(=O)c1ccc(Cl)c([N+](=O)[O-])c1)c1ccccn1 was read as MITF TRPM1 HTS -20, A3A deaminase -1, PHOSPHO1 block 33, APOBEC3G inh 1 and Wnt act 33*.
`O=c1[nH]c2ccc(NCc3ccc(OCc4ccccc4Cl)cc3)cc2[nH]1` gave MITF TRPM1 HTS 83*, A3A deaminase -8, PHOSPHO1 block 22, esBAF inh 27, APOBEC3G inh -11 and Wnt act 8.
C[C@H]1CN([C@@H](C)CO)C(=O)c2cc(C#CCc3ccccc3)cnc2O[C@@H]1CN(C)C(=O)C1CCCCC1 was read as esBAF inh 3.
Screening CN1CCN(C(=O)C[C@H]2CC[C@H]3[C@@H](COC[C@H](O)CN3C(=O)C3CCOCC3)O2)CC1 returned esBAF inh -2.
`Cc1cnc(C(=O)Oc2c(C)ccc(C)c2C)cn1` gave MITF TRPM1 HTS 7, A3A deaminase -3, PHOSPHO1 block 141*, APOBEC3G inh -4 and Wnt act -2.
COc1cc(SC)ccc1C(=O)OCC(=O)NC1CCCCC1 was read as MITF TRPM1 HTS 10, A3A deaminase 6, PHOSPHO1 block 7, esBAF inh -5, APOBEC3G inh 0 and Wnt act 3.
`COC(=O)c1ccc(CN2C(=O)NC3(CCCCC3C)C2=O)o1` (stereo unspecified) gave MITF TRPM1 HTS 2, A3A deaminase 8, PHOSPHO1 block 70*, esBAF inh -13 and APOBEC3G inh -1.
For C[C@@H]1CN([C@@H](C)CO)C(=O)c2ccccc2-c2ccccc2CO[C@H]1CN(C)S(=O)(=O)c1ccsc1 the results were esBAF inh -4.
CCCc1nnc(NC(=O)Cn2c(=O)oc3cc(Br)ccc32)s1 was read as MITF TRPM1 HTS -7, A3A deaminase 39, PHOSPHO1 block 100*, esBAF inh -5, APOBEC3G inh 5 and Wnt act 0.
For C[C@@H]1CCCCO[C@@H](CN(C)S(=O)(=O)c2ccc(Cl)cc2)[C@@H](C)CN([C@H](C)CO)C(=O)c2cc(NS(=O)(=O)c3cn(C)cn3)ccc2O1 the results were esBAF inh -4.
`CO[C@@H]1CN(C)C(=O)c2cc(NS(C)(=O)=O)ccc2OC[C@@H](C)N(CC2CCCCC2)C[C@@H]1C` gave esBAF inh -1.
For COc1ccc(C(=O)c2ccsc2N)cc1 the results were MITF TRPM1 HTS 20, A3A deaminase -4, PHOSPHO1 block 29, APOBEC3G inh -7 and Wnt act 9.
Screening Cc1cccc(S(=O)(=O)N[C@@H]2CC[C@H](CCNS(=O)(=O)c3ccccc3F)O[C@H]2CO)c1 returned esBAF inh 4.
Cc1ccc(NC(=O)Nc2ccc(F)cc2)nc1 was read as MITF TRPM1 HTS 82*, A3A deaminase -2, PHOSPHO1 block -5 and APOBEC3G inh -5.
COc1ccccc1NC(=O)C(=O)NCCC1CCCCN1S(=O)(=O)c1ccccc1 (stereo unspecified) was read as MITF TRPM1 HTS -11, A3A deaminase 1, esBAF inh -5, APOBEC3G inh -9 and Wnt act 0.
Screening COc1ccc(C(C#N)N2CCC(c3ccccc3)=N2)cc1OC (stereo unspecified) returned MITF TRPM1 HTS 11, A3A deaminase -2, PHOSPHO1 block 10, APOBEC3G inh -5 and Wnt act 9.
Screening O=c1c2c3c(sc2nc2n1N=C(c1cccs1)CS2)CCCC3 returned MITF TRPM1 HTS 135*, A3A deaminase 2, PHOSPHO1 block 51 and APOBEC3G inh 5.
Screening COc1cccc2sc(Nc3nnc(-c4cccs4)o3)nc12 returned A3A deaminase 1, PHOSPHO1 block 18, esBAF inh -14, APOBEC3G inh -1 and Wnt act 59*.
`COc1ccc(C(=O)c2ccc(CC#N)s2)cc1` gave MITF TRPM1 HTS inconclusive, A3A deaminase 0, PHOSPHO1 block 6, esBAF inh 51* and APOBEC3G inh -5.
